The target in one assay is Albumin (Bos taurus) (UniProt P02769). The assay is described as follows: bovine serum albumin binders on microarray, profiling panel, artefact control for SMM control protein annotation, biochemical, small-molecule microarray, Alexa647 label, 635/667 nm fluorescence (AID 1118).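 Further: score merges 667 nm emission intensity and signal-to-noise per printed compound spot.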 The conditions noted are these: BSA-A647 binding, fluorescence 635 nm, higher = more signal.
Assay [1] is described as follows: small-molecule microarray binders of probe aXIP, primary screen, biochemical, NeuroSMM set, 635/667 nm fluorescence (AID 1119).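 Further: probe is the protein aXip251-270 applied at 1 µg/mL to compound-printed slides; binding of probe to printed compounds measured as 667 nm fluorescence plus signal to noise.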 The conditions noted are these: higher = more signal, called active from +8 up or from −8 down.
The nature of assay [2]: small-molecule binders of probe aNOTCH3, primary screen, biochemical, small-molecule microarray, 635/667 nm fluorescence (AID 1120).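 Further: probe is a biotin-tagged antibody raised against NOTCH3 rather than NOTCH3 protein; score merges spot fluorescence near 667 nm with spot signal to noise.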 The conditions noted are these: higher = more signal.
A short description of assay [3]: small-molecule binders of probe aNOTCH2, primary screen, biochemical, small-molecule microarray, 635/667 nm fluorescence (AID 1121).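 Further: score merges feature fluorescence read at 667 nm with its signal to noise.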 The conditions noted are these: higher = more signal.
For assay [4], the target named is Carbonic anhydrase 2 (Homo sapiens) (UniProt P00918). In words: CAII small-molecule binders, profiling panel, biochemical, small-molecule microarray, Alexa647-labelled CAII (AID 1122). The conditions noted are these: CAII-A647 binding fluorescence, higher = more signal.
The nature of assay [5]: COS7 lysate on small-molecule microarray, probe aHis, 635 nm (AID 1123).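 Further: z-score combines 667nm fluorescence intensity with signal-to-noise per printed compound spot.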 The conditions noted are these: COS7 cell lysate, fluorescence, higher = more signal.
Assay [6] in a line: compound binding in COS7 lysate, probe aLAP1, primary screen, cell lysate, small-molecule microarray (AID 1124).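 Further: lysate comes from COS7 cells expressing LAP1 and is applied at 0.3 µg/mL; score merges spot fluorescence near 667 nm with signal-to-noise over triplicate slides.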 The conditions noted are these: probe aLAP1, fluorescence, higher = more signal.
Another assay relates to Sam68 (KHDRBS1). In words: Sam68 small-molecule binders, primary screen, biochemical, small-molecule microarray, 635 nm fluorescence (AID 1125).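 Further: score merges 667 nm channel intensity with signal to noise over triplicate slides.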 The conditions noted are these: small-molecule microarray binding, higher = more signal.
The subject of assay [7] is Chordin-like protein 2 (CHRDL2). In words: CHRDL2 small-molecule binders, primary screen, biochemical, small-molecule microarray, 635 nm fluorescence (AID 1126).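 Further: printed compound slides probed with Chrdl2 protein at 4 µg/mL for 1 h at 4 C; score merges 667 nm emission intensity with signal to noise over three replicate slides.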 The conditions noted are these: small-molecule microarray binding, fluorescence 635 nm; higher = more signal.
Assay [8] addresses Concanavalin-A (Canavalia ensiformis) (UniProt P02866). In words: ConA small-molecule binders, primary screen, artefact control for SMM control protein annotation, biochemical, small-molecule microarray, Alexa647 label, 635 nm (AID 1127).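 Further: z combines 667 nm emission intensity with signal-to-noise across three replicate slides.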 The conditions noted are these: ConA-A647 binding fluorescence, higher = more signal.

Active and inactive are the calls of the source.

Sequence of Albumin (Bos taurus) (P02769 whole entry, looked up): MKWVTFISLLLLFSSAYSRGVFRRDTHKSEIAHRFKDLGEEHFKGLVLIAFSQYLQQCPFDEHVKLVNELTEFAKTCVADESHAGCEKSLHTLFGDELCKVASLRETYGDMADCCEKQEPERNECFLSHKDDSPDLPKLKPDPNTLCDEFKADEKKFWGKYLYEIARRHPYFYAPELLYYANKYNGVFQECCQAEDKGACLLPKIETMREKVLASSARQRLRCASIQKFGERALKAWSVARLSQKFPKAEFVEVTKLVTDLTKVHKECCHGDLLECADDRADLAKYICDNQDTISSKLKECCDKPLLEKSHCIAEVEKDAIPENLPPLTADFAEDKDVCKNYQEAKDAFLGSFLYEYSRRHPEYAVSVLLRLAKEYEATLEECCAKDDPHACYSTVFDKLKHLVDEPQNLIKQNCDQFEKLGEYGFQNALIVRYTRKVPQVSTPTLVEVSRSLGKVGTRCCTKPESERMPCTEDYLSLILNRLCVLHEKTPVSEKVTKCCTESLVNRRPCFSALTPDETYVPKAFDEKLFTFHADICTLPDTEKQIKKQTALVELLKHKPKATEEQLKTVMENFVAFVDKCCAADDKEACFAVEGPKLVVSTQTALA
Sequence of Concanavalin-A (Canavalia ensiformis) (P02866 whole entry, looked up): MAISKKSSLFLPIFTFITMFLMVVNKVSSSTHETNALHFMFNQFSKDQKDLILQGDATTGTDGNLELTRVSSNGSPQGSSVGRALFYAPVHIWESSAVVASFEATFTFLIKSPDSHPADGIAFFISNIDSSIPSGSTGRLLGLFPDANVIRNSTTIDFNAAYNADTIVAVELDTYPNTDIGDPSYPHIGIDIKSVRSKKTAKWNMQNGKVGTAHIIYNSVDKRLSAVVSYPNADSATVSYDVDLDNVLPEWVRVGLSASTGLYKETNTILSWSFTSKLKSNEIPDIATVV

Take `C[C@]1(C(=O)NCC(F)(F)F)c2ccccc2C(=O)N(Cc2cc(F)cc(C(F)(F)F)c2)[C@H]1c1ccc(CO)cc1`: the composite z-score is -0.385 in the assay with Albumin (Bos taurus); -0.198 in [2]; -0.135 in assay [3]; 0.694 in assay [4]; 2.18 in assay [5]; 0.87 in assay [6]. The composite z-score is 1.11 in the assay on Sam68 (KHDRBS1), -0.115 in [7] and 0.247 in assay [8]. Moreover, the composite Z-score in assay [1] is -0.191 (inactive).

For the molecule `C[n+]1ccc2ccc(O)cc2c1`, the composite z-score was -0.567 in the assay with Albumin (Bos taurus); -0.0044 in [2]; -0.102 in [3]; 0.596 in assay [4]; 0.403 in [5]; 0.854 in [6]. Moreover, the composite z-score was determined as 0.14 in the assay on Sam68 (KHDRBS1), 1.27 in assay [7] and 0.369 in [8]. In addition, the composite Z-score in assay [1] was -0.269 (inactive).

For the molecule `[N-]=[N+]=NCc1ccccc1[C@H]1OC(c2ccc(OCCCO)cc2)=N[C@@]1(Cc1ccccc1)C(=O)NCC(O)CO` (stereo not given in full), the composite z-score in the assay with Albumin (Bos taurus) is 0.691; in [2] it was 0.506; in assay [3] it was -0.0013; in assay [4], 0.76; in assay [5], 3.42; in [6], 0.941. Further, the composite z-score in the assay on Sam68 (KHDRBS1) was 0.966; in assay [7] it was -0.609; in assay [8], -0.0213. The composite Z-score in assay [1] is 0.0638 (inactive).

For `CCCNC(=O)[C@@]1(C)c2ccccc2C(=O)N(Cc2ccc(OC(F)(F)F)cc2)[C@H]1c1ccc(CO)cc1`, the composite z-score in the assay with Albumin (Bos taurus) was 0.132; in [2], -0.0397; in assay [3] it was -0.0035; in assay [4], 0.267; in assay [5], -0.517; in [6], 0.727. Further, the results for the composite z-score (in the assay on Sam68 (KHDRBS1); in assay [7]; in [8]) were 0.565, -0.602 and 0.949, respectively. Moreover, the composite Z-score in [1] is 2.11 (inactive).

For the molecule `COCCOC(=O)N1C(=O)[C@@]2(c3cc(C#CCCO)ccc31)[C@H](C(=O)NC[C@H](O)c1ccccc1)[C@H]1C(=O)O[C@H](c3ccccc3)[C@H](c3ccccc3)N1[C@@H]2c1ccc(OCCO)cc1`, the composite z-score is 0.536 in the assay with Albumin (Bos taurus); 0.264 in assay [2]; -0.155 in assay [3]; 0.581 in assay [4]; 1.72 in assay [5]; 0.684 in assay [6]. In addition, the composite z-score was found to be 1.3 with Sam68 (KHDRBS1), 0.534 in [7] and 1.13 in assay [8]. In [1], the composite Z-score was 0.192 (inactive).

Regarding `CC[C@@H]1C=C(C(=O)O)[C@H](c2ccc(C(C)C)cc2)N1S(=O)(=O)c1ccc(C)cc1`, the composite z-score came out at 0.987 with Albumin (Bos taurus); 0.42 in [2]; 0.346 in [3]; 0.796 in assay [4]; 2.85 in [5]; 1.63 in [6]. The figures for the composite z-score (in the assay on Sam68 (KHDRBS1); in assay [7]; in assay [8]) were 1.3, -0.557 and 1.21, respectively. Moreover, in assay [1], the composite Z-score was 1.1 (inactive).

Regarding `O=C1C[C@@](C(=O)O)(c2ccc([N+](=O)[O-])cc2)[C@@H](c2ccc(CO)cc2I)N1C1CCCCC1`, the composite z-score with Albumin (Bos taurus) is 0.909; in assay [2] it was 0.18; in assay [3] it was -0.0397; in [4], 0.673; in [5] it was 1.95; in [6], -0.405. In addition, the composite z-score in the assay with Sam68 (KHDRBS1) was 0.765; in assay [7] it was -0.422; in assay [8], 1.15. In addition, the composite Z-score in assay [1] is 0.477 (inactive).

For the molecule `COc1ccc([Si](C)(C)[C@@H]2[C@@H](CC(=O)N3Cc4ccccc4C[C@H]3CO)O[C@]3(C(=O)N(Cc4cccc(N5C(=O)COc6ccccc65)c4)c4ccccc43)[C@H]2C)cc1`, the composite z-score with Albumin (Bos taurus) was 0.566; in assay [2] it was 0.0905; in assay [3], -0.177; in assay [4], 0.423; in assay [5], 0.629; in [6] it was 0.344. The composite z-score was 1.07 with Sam68 (KHDRBS1), 0.692 in assay [7] and 1.11 in assay [8]. Besides, in [1], the composite Z-score was 1.33 (inactive).

For `CO[C@H]1O[C@H](CO)[C@@H](OC(=O)Nc2ccc(C(F)(F)F)cc2)[C@H](OC(=O)Nc2ccccc2)[C@@H]1OC(=O)Nc1ccccc1`, the composite z-score is 0.533 with Albumin (Bos taurus); 0.217 in assay [2]; 0.0405 in [3]; 0.527 in [4]; 2.31 in assay [5]; -0.0098 in assay [6]. Also, the composite z-score is 1.29 with Sam68 (KHDRBS1), -0.28 in assay [7] and 1.16 in assay [8]. Also, in [1], the composite Z-score is 0.291 (inactive).

In the case of `CC(C)C(=C=CC[C@H](O)c1ccccc1OCCO)CCO`, the composite z-score with Albumin (Bos taurus) was -0.415; in [2] it was -0.0947; in assay [3] it was -0.045; in assay [4], 0.707; in assay [5], 0.989; in assay [6], 0.342. The composite z-score in the assay on Sam68 (KHDRBS1) is 0.829; in [7], -0.332; in [8], -0.284. The composite Z-score in [1] is -0.172 (inactive).

As to `C=CCC(OC(C)=O)[C@@H]1[C@@H](N(Cc2cc3ccccc3o2)C(=O)c2cccc3ccccc23)c2cc(OCCCO)ccc2N1C(=O)Cc1ccc(OC)cc1` (stereo not given in full), the composite z-score in the assay with Albumin (Bos taurus) is -0.131; in [2] it was 0.0602; in [3], -0.0937; in assay [4], 0.327; in assay [5], 0.497; in assay [6], -0.0685. Further, the figures for the composite z-score (in the assay with Sam68 (KHDRBS1); in assay [7]; in assay [8]) were -0.0427, 0.364 and -0.162, respectively. In assay [1], the composite Z-score is 0.495 (inactive).

As for `CCN(CC)c1ccc(N2CC=CC34O[C@@H]5/C=C\CCCOC(=O)C5[C@H]3C(=O)N(CCCO)[C@@H]4C2=O)cc1` (stereo not given in full), the composite z-score with Albumin (Bos taurus) is -1.05; in assay [2] it was -0.373; in assay [3], -0.104; in assay [4], 0.935; in assay [5], 3.01; in [6] it was 2.3. Also, the composite z-score in the assay on Sam68 (KHDRBS1) is 0.244; in assay [7], -1.83; in [8], -0.77. Besides, in [1], the composite Z-score is 0.895 (inactive).

Regarding `O=C1C[C@@](C(=O)O)(c2ccc([N+](=O)[O-])cc2)[C@@H](c2ccc(CO)cc2I)N1CC12CC3CC(CC(C3)C1)C2`, the composite z-score in the assay with Albumin (Bos taurus) is 0.776; in assay [2], -0.132; in assay [3] it was 0.0808; in assay [4], 0.64; in [5] it was 1.63; in assay [6], 0.945. The composite z-score is 0.993 in the assay with Sam68 (KHDRBS1), -1.42 in assay [7] and 1.09 in assay [8]. The composite Z-score in [1] was 0.235 (inactive).

Regarding `[N-]=[N+]=NCc1ccccc1C[C@]1(C(=O)NCCN2CCOCC2)N=C(c2ccc(OCCCO)cc2)O[C@H]1c1ccccc1CN=[N+]=[N-]`, the composite z-score in the assay with Albumin (Bos taurus) is 0.825; in assay [2] it was 0.399; in [3] it was -0.0474; in [4] it was 0.337; in assay [5] it was -0.827; in [6], 0.736. Also, the composite z-score in the assay with Sam68 (KHDRBS1) is 1.13; in [7], -0.0255; in assay [8] it was 1.05. Moreover, the composite Z-score in assay [1] was -0.0191 (inactive).
